The other results are listed elsewhere or left out. No count for the full screen is at hand.
Biological target: furin, P09958
Assay: furin cleavage Z-score vs untreated control; higher = more cleavage, active = 3.5 or more, inactive = 1 or less, 8 variable residues between constant flanks
Method in brief: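 Abundance of DNA freed from bead-bound 8-mer peptide–cDNA fusions by purified furin was measured as sequencing read counts after PCR adapter tagging. Cutting ran 7.5, 15 or 30 min in 0.01 ml of 50 mM HEPES pH 7.5 with CaCl2 and NaCl at 1:10 enzyme:substrate. The cleavage Z-score expresses these log counts against furin-free reactions after lowess adjustment and median absolute deviation scaling.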

Sequence of furin, P09958 (P09958 whole entry): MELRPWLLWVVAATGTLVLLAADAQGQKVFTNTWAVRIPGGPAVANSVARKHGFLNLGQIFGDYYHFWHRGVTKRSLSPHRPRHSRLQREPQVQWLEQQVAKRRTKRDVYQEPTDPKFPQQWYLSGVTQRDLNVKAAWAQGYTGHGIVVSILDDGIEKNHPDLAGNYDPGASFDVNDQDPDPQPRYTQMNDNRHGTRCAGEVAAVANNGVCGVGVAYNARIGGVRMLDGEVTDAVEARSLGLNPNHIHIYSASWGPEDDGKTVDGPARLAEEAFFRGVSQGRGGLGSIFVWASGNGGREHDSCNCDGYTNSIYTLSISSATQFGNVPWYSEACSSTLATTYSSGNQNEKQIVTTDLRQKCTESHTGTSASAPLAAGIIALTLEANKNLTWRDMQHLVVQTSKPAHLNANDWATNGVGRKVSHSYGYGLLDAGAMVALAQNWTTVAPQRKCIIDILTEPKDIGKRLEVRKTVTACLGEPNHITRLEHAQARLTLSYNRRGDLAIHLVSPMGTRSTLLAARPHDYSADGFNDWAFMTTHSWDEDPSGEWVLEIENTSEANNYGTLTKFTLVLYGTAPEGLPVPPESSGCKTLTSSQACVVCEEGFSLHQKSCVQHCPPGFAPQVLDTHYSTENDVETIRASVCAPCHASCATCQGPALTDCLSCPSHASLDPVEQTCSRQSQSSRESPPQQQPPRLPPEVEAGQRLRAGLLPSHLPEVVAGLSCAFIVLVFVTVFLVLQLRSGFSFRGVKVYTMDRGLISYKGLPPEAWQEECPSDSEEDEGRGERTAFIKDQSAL

Sequence	furin cleavage Z-score (7.5 min)	furin cleavage Z-score (15 min)	furin cleavage Z-score (30 min)
CAHVGPGEGAAGNASASA [HC1113]	-0.488 (inactive)	0.461 (inactive)	-1.05 (inactive)
CAKERRYARKAGNASASA [FS-257]	4.36 (active)	5.28 (active)	4.54 (active)
CAQKRREKKAAGNASASA [FS-79]	-0.611 (inactive)	2.25	1.6
CARLCRRSRAAGNASASA [FS-1561]	6.16 (active)	7.37 (active)	6.05 (active)
CAKESRGARGAGNASASA [FS-447]	-0.759 (inactive)	-0.656 (inactive)	-0.69 (inactive)
CAKLKLTPIAAGNASASA [HC1637]	-0.816 (inactive)	-1.09 (inactive)	-2.93 (inactive)
CARLEREKRAAGNASASA [FS-859]	7.92 (active)	10 (active)	6.63 (active)
CARLCRSVSGAGNASASA [FS-1859]	0.288 (inactive)	0.971 (inactive)	1.11
CARLRDSGRAAGNASASA [FS-85]	0.0348 (inactive)	-1.47 (inactive)	-0.955 (inactive)
CAKERREKRAAGNASASA [FS-601]	5.22 (active)	4.77 (active)	4.29 (active)
CAHAPTGSGKAGNASASA [HC775]	0.395 (inactive)	-1.05 (inactive)	-0.0524 (inactive)
CAMEGCSQHLAGNASASA [HC1716]	1.23	0.47 (inactive)	0.552 (inactive)
CAAEMEECSQAGNASASA [HC1783]	-0.835 (inactive)	2.03	-0.939 (inactive)
CASTPCSSHLAGNASASA [HC2537]	-0.548 (inactive)	-0.18 (inactive)	0.0993 (inactive)
CAEVVTSTFVAGNASASA [HC2227]	0.885 (inactive)	0.0423 (inactive)	0.809 (inactive)
CASRPSWGPTAGNASASA [HC212]	-1.22 (inactive)	0.133 (inactive)	-0.131 (inactive)
CAIPKARRPEAGNASASA [HC193]	-0.401 (inactive)	-0.306 (inactive)	-0.34 (inactive)
CAPSRRRKREAGNASASA [FS-1385]	13.2 (active)	15 (active)	9.92 (active)
CAPTRRRWREAGNASASA [FS-1386]	5.77 (active)	5.98 (active)	7.12 (active)
CAEVAERKREAGNASASA [FS-1195]	-1.19 (inactive)	1.03	0.657 (inactive)
CAPSPEFFTEAGNASASA [HC1219]	-1.44 (inactive)	-0.301 (inactive)	-0.0659 (inactive)
CAYRFVAPGEAGNASASA [HC910]	-0.691 (inactive)	-0.942 (inactive)	-0.913 (inactive)

Sequence	furin cleavage Z-score (7.5 min)	furin cleavage Z-score (15 min)	furin cleavage Z-score (30 min)
CAYRTRRKREAGNASASA [FS-637]	9.23 (active)	8.28 (active)	6.71 (active)
CAEAEVPCHRAGNASASA [HC2443]	1.31	1.69	-0.0334 (inactive)
CAPLEVVTSTAGNASASA [HC2279]	0.247 (inactive)	0.62 (inactive)	0.87 (inactive)
CAKPAIIPDRAGNASASA [HC1006]	-0.622 (inactive)	0.0184 (inactive)	-0.00549 (inactive)
CAGAVQNEITAGNASASA [HC975]	-1.74 (inactive)	-0.537 (inactive)	-1.39 (inactive)
CAGCPPDSDAAGNASASA [HC1348]	0.143 (inactive)	-0.261 (inactive)	-1.34 (inactive)
CARQRRPWEPAGNASASA [FS-2366]	-0.356 (inactive)	-0.595 (inactive)	-1.76 (inactive)
CARQRRSSGHAGNASASA [FS-3164]	6.61 (active)	6.83 (active)	6.04 (active)
CARQRRHPELAGNASASA [FS-2763]	2.08	1.42	4.23 (active)
CARQRRSHVLAGNASASA [FS-2766]	2.3	4.17 (active)	4.75 (active)
CARQRRVAGLAGNASASA [FS-2767]	-1.21 (inactive)	-0.684 (inactive)	1.04
CASRSLTPCTAGNASASA [HC719]	-0.572 (inactive)	-2.71 (inactive)	0.443 (inactive)
CANYATGNLPAGNASASA [HC242]	-0.747 (inactive)	0.727 (inactive)	-1.07 (inactive)
CAFRRRGRRSAGNASASA [FS-1325]	7.29 (active)	7.04 (active)	5.71 (active)
CAYHFRGRRSAGNASASA [FS-1438]	8.22 (active)	8.64 (active)	7.23 (active)
CAKRRRGRKSAGNASASA [FS-679]	0.804 (inactive)	2.45	1.45
CAVKKRKGRVAGNASASA [FS-922]	3.3	4.91 (active)	6.5 (active)
CAEVVRSTWVAGNASASA [HC130]	-1.7 (inactive)	-0.333 (inactive)	-1.26 (inactive)
CARMKRIFYRAGNASASA [FS-3162]	0.804 (inactive)	2.26	-0.0374 (inactive)
CARMKRAGRVAGNASASA [FS-1751]	5.19 (active)	5.19 (active)	5.87 (active)
CACVVIVGRVAGNASASA [HC1000]	0.746 (inactive)	-1.22 (inactive)	1.75
